The values below come from PubChem BioAssay.

Assay [1] is described as follows: sensitizers of A549 cells to miR-34 induction, primary screen, imaging, A549 dox-inducible miR-34, nuclei and caspase counts (AID 1347080). To be noted: A549 miR-34 inducible, Hoechst nuclei count, 48 h.
Assay [2] in a line: viability rescue of complex I mutant cybrids, primary screen, cell-based, galactose medium, ATP luminescence (AID 1645843;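 active = z-score of at least 1.8 in each of two replicates, scored against plate mean and spread of sample wells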;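 also: positive z means more ATP and so rescue of galactose-driven cybrid death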). To be noted: complex I mutant cybrid cells, 72 h, stronger effect = higher value.
Assay [3] in a line: hESC survival regulators, cell-based (AID 493140; call rule not given here;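 also: cells exposed to compounds for four days before counting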). The conditions noted are these: human embryonic stem cell survival screen; stronger effect = higher value.
Assay [4] deals with ATP-dependent translocase ABCB1 (Homo sapiens) (UniProt P08183). Description: MDR1 (ABCB1) efflux transporter inhibition, cell-based (AID 377; in the data active = fluorescence slope change above about 50%). The conditions noted are these: MDR1-expressing cells, fluorescent substrate accumulation slope; stronger effect = higher value; concentration not given here.
Sequence of ATP-dependent translocase ABCB1 (Homo sapiens) (P08183 whole entry, looked up): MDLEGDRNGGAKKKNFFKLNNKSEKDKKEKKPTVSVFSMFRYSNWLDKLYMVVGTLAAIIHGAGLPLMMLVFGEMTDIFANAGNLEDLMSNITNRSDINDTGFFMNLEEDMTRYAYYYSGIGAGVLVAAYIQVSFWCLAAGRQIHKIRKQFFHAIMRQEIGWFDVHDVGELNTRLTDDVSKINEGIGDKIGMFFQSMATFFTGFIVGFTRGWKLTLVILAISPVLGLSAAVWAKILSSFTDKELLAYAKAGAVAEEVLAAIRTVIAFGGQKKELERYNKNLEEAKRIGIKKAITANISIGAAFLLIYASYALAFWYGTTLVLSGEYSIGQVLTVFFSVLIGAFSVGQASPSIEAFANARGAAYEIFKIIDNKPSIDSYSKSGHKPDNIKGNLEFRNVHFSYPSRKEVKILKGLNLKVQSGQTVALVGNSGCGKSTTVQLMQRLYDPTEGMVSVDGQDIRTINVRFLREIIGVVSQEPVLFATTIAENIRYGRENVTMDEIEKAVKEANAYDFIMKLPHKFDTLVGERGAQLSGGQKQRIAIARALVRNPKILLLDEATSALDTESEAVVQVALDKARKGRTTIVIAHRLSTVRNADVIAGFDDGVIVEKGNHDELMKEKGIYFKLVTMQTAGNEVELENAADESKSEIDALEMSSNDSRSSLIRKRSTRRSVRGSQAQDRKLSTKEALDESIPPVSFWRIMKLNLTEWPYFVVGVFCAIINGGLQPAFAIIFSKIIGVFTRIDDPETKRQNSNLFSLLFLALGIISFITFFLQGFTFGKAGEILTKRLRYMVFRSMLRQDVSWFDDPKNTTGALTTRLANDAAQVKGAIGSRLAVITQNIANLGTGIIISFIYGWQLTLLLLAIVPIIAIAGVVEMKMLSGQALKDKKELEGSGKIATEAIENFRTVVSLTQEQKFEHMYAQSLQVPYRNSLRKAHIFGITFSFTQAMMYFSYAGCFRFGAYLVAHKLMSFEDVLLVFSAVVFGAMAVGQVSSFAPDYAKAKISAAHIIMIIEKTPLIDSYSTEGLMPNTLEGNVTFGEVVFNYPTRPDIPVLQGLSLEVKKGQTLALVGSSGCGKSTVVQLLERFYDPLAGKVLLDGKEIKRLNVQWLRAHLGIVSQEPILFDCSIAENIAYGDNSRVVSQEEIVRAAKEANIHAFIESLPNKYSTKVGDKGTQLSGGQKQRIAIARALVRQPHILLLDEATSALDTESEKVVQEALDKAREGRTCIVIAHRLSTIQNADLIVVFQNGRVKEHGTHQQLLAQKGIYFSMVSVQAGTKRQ
Assay [5] can be described thus: liver-stage malaria parasite growth inhibition, primary screen, cell-based, HepG2, luciferase luminescence, HepG2 viability (AID 624349; in the data active = parasite load remaining mostly below about 12%, no sharp cut-off; inactive = mostly above about 10%;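 also: 100% = mean of DMSO negative control wells on the same plate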). The conditions noted are these: P. berghei liver stage in HepG2, luciferase luminescence, concentration not given here; parasite load remaining: stronger effect = lower value; viability: measured here: HepG2 viability without parasites.
[6] abbreviates: stronger effect = lower value, cell number ratio, induced over uninduced.
The mark [7] stands for this setting: measured here: relative caspase fold change +Dox/-Dox.
Setting [8] is: measured here: total cells with miR-34 induction, stronger effect = lower value.
Setting [9] is: measured here: total cells without miR-34 induction.

Each structure is given as a SMILES string. “And” between values parts separate entries of the source, which are not always exact repeats. Identical values can stand only once. Results filed as inconclusive are left out. The source made the active and inactive calls.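 The calls were made as follows, unless noted: active = compounds whose cell count with miR-34 switched on is under 0.7 times the count with it off; inactive = the rest.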

For `COc1cccc2c1C(=O)c1c(O)c3c(c(O)c1C2=O)C[C@@](O)(C(=O)CO)CC3OC1CC(N)C(O)C(C)O1` (stereo partly specified), the fold change in assay [1] (setting [6]) is 0.969 (inactive) and 1 (inactive); in assay [1] (setting [7]), 0.932 and 0.974. Also, the cell count was 1960 and 2320 in assay [1] (setting [8]); 2030 and 2320 in assay [1] (setting [9]). In assay [2], the z-score was -1.87 (inactive) and -1.86 (inactive).

Regarding `COc1ccc(CCCOc2cc(CCn3ccnc3)ccc2OC)cc1`, the fold change in assay [1] (setting [6]) is 1.41 (inactive); in assay [1] (setting [7]) it was 0.402. Further, the cell count in assay [1] (setting [8]) was 3260; in assay [1] (setting [9]), 2300. Besides, in assay [2], the z-score is -1.33 (inactive).

`O=C1NC(C(=O)O)CS1` (stereo unspecified): the fold change was 0.93 (inactive) in assay [1] (setting [6]) and 1.73 in assay [1] (setting [7]). The cell count was 9590 in assay [1] (setting [8]) and 10300 in assay [1] (setting [9]). In addition, the z-score in assay [2] was 1.05 (inactive).

Consider `CN1C2CC(OC(=O)C(CO)c3ccccc3)CC1C1OC12` (stereo unspecified), for which the fold change in assay [1] (setting [6]) was 0.901 (inactive); in assay [1] (setting [7]), 2.66. In addition, the cell count in assay [1] (setting [8]) was found to be 9400; in assay [1] (setting [9]), 10400. Moreover, the z-score in assay [2] was 0.87 (inactive).

In the case of `CC(C)(C)NC(=O)C1CN(Cc2cccnc2)CCN1CC(O)CC(Cc1ccccc1)C(=O)NC1c2ccccc2CC1O` (stereo unspecified), the fold change is 0.967 (inactive) in assay [1] (setting [6]) and 1.5 in assay [1] (setting [7]). For the same compound, the cell count in assay [1] (setting [8]) was 9380; in assay [1] (setting [9]) it was 9700. The z-score in assay [2] was 1.61 (inactive).

On to `CCCCC(=O)N(Cc1ccc(-c2ccccc2-c2nn[nH]n2)cc1)C(C(=O)O)C(C)C` (stereo unspecified), for which the fold change is 0.925 (inactive) in assay [1] (setting [6]) and 1.23 in assay [1] (setting [7]). Further, the cell count in assay [1] (setting [8]) was found to be 9560; in assay [1] (setting [9]) it was 10300. Besides, in assay [2], the z-score is 1.69 (inactive).

With `COC(=O)C[C@](O)(CCCC(C)(C)O)C(=O)OC1C(OC)=C[C@]23CCCN2CCc2cc4c(cc2C13)OCO4` (stereo partly specified), the fold change in assay [1] (setting [6]) is 0.85 (inactive); in assay [1] (setting [7]), 0.957. The cell count is 1590 in assay [1] (setting [8]) and 1870 in assay [1] (setting [9]). Besides, the z-score in assay [2] is -1.86 (inactive).

With `C=CC1=C(C(=O)O)N2C(=O)C(NC(=O)C(=NO)c3csc(N)n3)C2SC1` (stereo unspecified), the fold change was 0.914 (inactive) in assay [1] (setting [6]) and 1.91 in assay [1] (setting [7]). Further, the cell count in assay [1] (setting [8]) is 9440; in assay [1] (setting [9]), 10300. For the same compound, in assay [2], the z-score was 0.13 (inactive).

On to `CCCCCCCC/C=C\CCCCCCCCOC[C@H](COP(=O)([O-])OCC[N+](C)(C)C)OC(C)=O`, for which the survival in assay [3] was 95.4 (inactive). The fold change is 0.905 (inactive) in assay [1] (setting [6]) and 1.27 in assay [1] (setting [7]). In addition, the values for the cell count in assay [1] (setting [8]) and in assay [1] (setting [9]) were 6070 and 6700, respectively.

For `CCCCC(C)(O)C/C=C/[C@H]1[C@H](O)CC(=O)[C@@H]1CCCCCCC(=O)O` (stereo partly specified), the survival in assay [3] is 92.9 (inactive). The fold change in assay [1] (setting [6]) is 0.933 (inactive) and 0.881 (inactive); in assay [1] (setting [7]) it was 1.28 and 1.98. The cell count is 6180 and 5400 in assay [1] (setting [8]); 6620 and 6130 in assay [1] (setting [9]).

For orientation: viability means a read-out of living cells in per cent, often relative to untreated cells. Consider `Cn1c(-c2ccc3c(c2)OCO3)cc(=O)c2ccccc21`, for which the fluorescence slope change in assay [4] is 6.8% (inactive). In assay [3], the survival was 4.17 (inactive). The parasite load remaining in assay [5] is 95.4% (inactive). The viability in assay [5] is 95.4%. In addition, the fold change in assay [1] (setting [6]) was 0.89 (inactive); in assay [1] (setting [7]), 1.11. In addition, the cell count in assay [1] (setting [8]) worked out at 8470; in assay [1] (setting [9]) it was 9520.

As for `O=C(O)CCC/C=C\C[C@H]1C(=O)C[C@@H](O)[C@@H]1/C=C/[C@@H](O)CCc1ccccc1`, in assay [3], the survival is 102 (inactive). Moreover, the fold change is 0.93 (inactive) and 0.922 (inactive) in assay [1] (setting [6]); 1.16 and 1.61 in assay [1] (setting [7]). Besides, the cell count is 5630 and 5680 in assay [1] (setting [8]); 6050 and 6160 in assay [1] (setting [9]).

As to `CCCCC[C@H](O)/C=C/[C@@H]1[C@H]2C/C(=C/CCCC(=O)O)C[C@H]2C[C@H]1O`, the survival in assay [3] was 59.9 (inactive). For the same compound, the fold change is 0.942 (inactive) in assay [1] (setting [6]) and 1.29 in assay [1] (setting [7]). For the same compound, the cell count is 5920 in assay [1] (setting [8]) and 6280 in assay [1] (setting [9]).

As to `Cc1n[nH]c(=O)[nH]c1=O`, the fluorescence slope change in assay [4] was 50.5% (active). The survival in assay [3] is 3.58 (inactive). Also, the parasite load remaining in assay [5] was 54.2% (inactive) and 83.7% (inactive). Further, the viability in assay [5] is 111% and 75.4%. The figures for the fold change in assay [1] (setting [6]) and in assay [1] (setting [7]) were 0.871 (inactive) and 1.41, respectively. Besides, the cell count came to 8710 in assay [1] (setting [8]) and 10000 in assay [1] (setting [9]).

Turning to `CCCCCCCC/C=C\CCCCCCCC(=O)OCC(CO)OC(=O)CCCCCCC/C=C\CCCCCCCC` (stereo unspecified), in assay [3], the survival is 88.4 (inactive). In addition, the fold change is 1.01 (inactive) in assay [1] (setting [6]) and 1.34 in assay [1] (setting [7]). The cell count stood at 5020 in assay [1] (setting [8]) and 4970 in assay [1] (setting [9]).

Turning to `COc1c(O)cc2c(c1O)C1OC(CO)C(O)C(O)C1OC2=O` (stereo unspecified), the fluorescence slope change in assay [4] is 18.9% (inactive). Moreover, the survival in assay [3] was 2.17 (inactive). Besides, the parasite load remaining in assay [5] was 89.5% (inactive). The viability in assay [5] turned out to be 106%. Besides, the fold change in assay [1] (setting [6]) is 0.91 (inactive); in assay [1] (setting [7]), 1.19. In addition, the values for the cell count in assay [1] (setting [8]) and in assay [1] (setting [9]) were 9380 and 10300, respectively.

For the compound `O=C(O)CCC/C=C\C[C@@H]1[C@@H](/C=C/[C@@H](O)COc2cccc(C(F)(F)F)c2)[C@H](O)C[C@@H]1O`, the survival in assay [3] was 118 (inactive). Further, the fold change in assay [1] (setting [6]) is 0.964 (inactive) and 1.06 (inactive); in assay [1] (setting [7]), 2.48 and 1.05. Further, the cell count is 5470 and 6950 in assay [1] (setting [8]); 5680 and 6530 in assay [1] (setting [9]).

For `CO[C@@H]1[C@@H](OC(N)=O)[C@@H](O)C(Oc2ccc3c(O)c(NC(=O)c4ccc(O)c(CC=C(C)C)c4)c(=O)oc3c2C)OC1(C)C` (stereo partly specified), the fluorescence slope change in assay [4] was 82.3% (active). Further, the parasite load remaining in assay [5] is 78.5% (inactive). Besides, in assay [5], the viability is 90.9%. Besides, the fold change is 0.855 (inactive) in assay [1] (setting [6]) and 1.4 in assay [1] (setting [7]). Moreover, the cell count in assay [1] (setting [8]) stood at 9430; in assay [1] (setting [9]) it was 11000.
